This is a sample that favours compounds with a hit; in the whole collection about 4.3% have one here.
SW480 rerep: A quantitative high throughput screen for small molecules that induce DNA re-replication in SW480 colon adenocarcinoma cells; AID 624297, 2012; 1.8% of 340,000 active; SW480 DNA re-replication, Hoechst DNA content imaging, 48 h; Potency, µM (series often up to 46.1 µM), for inactives: top-dose re-replication activation, actives largely listed as activators; also: potency is read from the fitted curve at half-maximal effect; % of control where 0% means no effect; nearly all actives have a fitted effect of over 55% in size
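Cells (250 per well) received 23 nL compound or DMSO by pin tool and were kept 48 hr at 37 C, 5% CO2. Nuclei were then stained with Hoechst for 40 min and scanned for DNA content.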
Giardia killer: Small Molecules that selectively kill Giardia lamblia: qHTS | Giardia lamblia trophozoite viability | activity change, % at 7.66 µM, hits read low | 0.15% of 340,000 active; in the data active = activity change below about -80%; inconclusive = between about -30% and that limit;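 also: parasites exposed to compound for two days anaerobically before the ATP read; % is scaled to controls: 0 for no effect and ±100 for the full control effect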
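ATP-content bioluminescence gauges trophozoite survival. Cells (100/well) receive compound and incubate anaerobically for 48 hrs at 37 deg C; detection reagent follows for 15-30 min at room temperature.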
MCF10A rerep: A quantitative high throughput screen for small molecules that induce DNA re-replication in MCF 10a normal breast cells; MCF 10A DNA re-replication, Hoechst nuclear intensity, 48 h; Potency, µM (top dose mostly 46.1 µM), without a hit: at the highest dose activity, positive = re-replication, actives largely listed as activators; 2.9% of 350,000 active; AID 624296, 2012; also: potency is read from the fitted curve at half-maximal effect; % of control where 0% means no effect; nearly all actives have a fitted effect of over 50% in size
uPA generation: qHTS for Inhibitors of Cell Surface uPA Generation; cell surface uPA generation assay, qHTS; Potency, µM (series often up to 38.3 µM), inactives show at the top dose activity change, negative = inhibition, actives largely listed as inhibitors; 0.31% of 330,000 active; AID 540303, 2011; active = well fitted inhibition curve with a large enough effect; inconclusive = small, poorly fitted or top-dose-only effect; inactive = no such curve, though single readings can be large or run the other way; tested in mouse RAW 264.7 cells; also: potency is read from the fitted curve at half-maximal effect; % is scaled to controls: 0 for no effect and ±100 for the full control effect; nearly all actives have a fitted effect of over 55% in size
An asterisk follows results filed as active; ? = inconclusive; · = no result given; ! = repeats disagree; [ ] = remark or other dose. Unless noted, calls follow the shape of the dose curve; as a rule, active = well fitted activation curve with a large enough effect; inconclusive = small, poorly fitted or top-dose-only effect; inactive = no such curve, though single readings can be large or run the other way.

SMILES	SW480 rerep	Giardia killer	MCF10A rerep	uPA generation
COc1ccc(C)cc1N=Nc1ccc(O)c2ncccc12	?	-13	17%	3.5µM*
OCCNc1nc(NCCC2=CCCCC2)nc(N2CCOCC2)n1	-1%	16	-3%	-5%
CC(C)CC1C(=O)N(Cc2cn(CC3CCCCC3)nn2)CCS(=O)(=O)N1Cc1ccc(-c2cccc(C#N)c2)cc1 (centres undefined)	?	-2	-11%	-23%
CC1CC=CC2C1C(=O)N(Cc1ccccc1)C2c1ccc(F)c(-c2ccc(N(C)C)cc2)c1 (centres undefined)	·	-15	·	·
COc1cc(/C=C/c2ccc3cccc(O)c3n2)cc(OC)c1OC	17%	-3	?	-2%
N#Cc1c(-c2cccc(Br)c2)cc(-c2ccco2)[nH]c1=O	?	12	7.3µM*	-3%
Cc1c(NC(=O)Nc2ccc(Cl)cc2)c(=O)n(-c2ccccc2)n1C	-5%	7	-9%	12%
O=C(CCSc1ccc(Cl)c(Cl)c1)NC12CC3CC(CC(C3)C1)C2	?	-12	18µM*	1%
O=C(N/N=C/c1ccc(Cl)cc1Cl)c1ccc2nc[nH]c2c1	-3%	0	-1%	-3%
COc1c(OC)c(O)c2c(=O)cc(-c3c(O)cccc3O)oc2c1OC	11%	-16	1%	7.1µM*
CCOC(=O)c1c(S(=O)(=O)NCC(=O)NCc2ccccc2Cl)c(C)n(C)c1C	?	19	-3%	-2%
COc1ccc(OC)c(NC(=O)CSc2nnc(-c3ccco3)n2-c2ccccc2)c1	3.7µM*	-2	1%	4%
Cc1nn(-c2ccccc2)c(N)c1N=Nc1ccccc1	?	5	?	-8%
COC(=O)c1cc(=O)n(Cc2cccs2)c(=Nc2ccc(F)cc2)s1	-9%	8	19%	?
CCOC(=O)c1c(-c2ccc(C)cc2)csc1NC(=O)CCN1CC(C)OC(C)C1 (centres undefined)	3%	6	21µM*	5%
CCOc1ccc(C(=O)C(CN2CCOCC2)c2ccccc2)cc1 (centres undefined)	5.2µM*	15	7.3µM*	-11%
CCCNC(=O)Nc1ccc(NC(C)=O)cc1	-131%	-6	-1%	2%
Cc1ccc(C)c(N2CCN(S(=O)(=O)c3cc4c(cc3C)NC(=O)CO4)CC2)c1	-8%	-8	9%	16%
O=C(/C=C/c1ccccc1)c1ccc2ccccc2c1	141%	11	?	-10%
O=C(Nc1nnc(-c2ccc(F)cc2)o1)c1ccc(S(=O)(=O)N2CCOCC2)cc1	10µM*	-12	8%	-8%
O=C(NCCCN1CCOCC1)c1ccc2c(c1)N(Cc1c(F)cccc1Cl)C(=O)c1ccccc1S2	17%	32	?	4.5µM*
Cc1cccc(C(=O)N2CCc3cc(-c4nc(NC(=O)CN5CCCC5)sc4C)ccc32)c1	?	24	18µM*	-9%
Cc1ccc2nc3c(cc(C(=O)NCc4ccco4)c(=N)n3Cc3ccco3)c(=O)n2c1	24%	-24	?	-4%
CN(C)CCCOc1ccc(C(C)(C)c2ccccc2)cc1	-3%	7	?	-1%
CN(Cc1ccccc1)C(=O)c1ccc(NC(=O)Cc2ccc(NC(=O)C3CCN(C(=O)CCc4ccccc4)CC3)cc2)cc1	?	-9	15µM*	-17%
SMILES	SW480 rerep	Giardia killer	MCF10A rerep	uPA generation
Cc1nc(NC(=O)c2ccccc2)sc1Cc1ccc2c(c1)OCO2	26µM*	-1	?	-13%
Cc1ccc2nc3nc(NCC4CCCO4)c(C(=O)NC4CCCC4)cc3c(=O)n2c1 (centres undefined)	15%	1	2.6µM*	-4%
Cc1cc(=O)[nH]c(NN=C2CCCCC2C)n1 (centres undefined)	7%	-16	1%	-4%
CCOC(=O)c1c(CSC(=N)N)n(-c2ccc(Br)cc2)c2cc(Br)c(OC(C)=O)cc12	?	9	10µM*	-4%
CN=c1c([N+](=O)[O-])nn(-c2ccc3c(c2)OCCO3)n1O	16µM*	?	2%	-13%
CCc1c(C)nn(C(=O)/C(C#N)=C\N(C)C)c1C	-28%	-10	-5%	4%
COC(=O)/C(=C\c1cc(OC)c(OC)c(OC)c1)c1nc2ccccc2[nH]1	?	-13	21µM*	·
CN(CC(=O)Nc1ccc(F)cc1)C(=O)c1ccc(N2C(=O)CCC2=O)cc1	12%	9	1%	17%
CN1CCN(CCCNC(=O)c2ccc3c(Cl)c4c(nc3c2)CCCC4)CC1	?	-28	-10%	11µM*
Cc1c([N+](=O)[O-])cc(N2C(=O)C=CC2=O)cc1[N+](=O)[O-]	0%	10	0%	6%
CCC(CC)c1nn2c(N)c(/C=C3\C=Nc4ccccc43)c(=O)nc2s1	?	36	3.3µM*	2%
Cc1ccc(NC(=O)/C=C/c2ccc([N+](=O)[O-])s2)cc1	8.2µM*	-13	5.8µM*	-13%
O=C(N/N=C/c1ccccc1O)c1ccncc1	?	7	?	7.1µM*
CC(C)[N+](C)(C)CC(O)COc1cccc2ccccc12 (centres undefined)	1%	·	4%	·
COc1ccc(C2CC(c3ccccc3)=NN2C(=O)c2ccc(F)cc2)cc1 (centres undefined)	6%	-4	15%	3%
Cc1ccc(OCC(O)Cn2c3ccccc3c3ccccc32)cc1 (centres undefined)	?	4	8%	-7%
CCCCn1c(N)c(N(CCOC)C(=O)CN(C)CC(=O)Nc2ccc(Cl)c(Cl)c2)c(=O)[nH]c1=O	-27%	-15	3%	-12%
S=c1nc2[nH]c3ccccc3c2n[nH]1	-2%	20	-5%	2%
O=c1c2cc(NC(=S)N3CCCC3)ccc2nc2n1CCCCC2	1%	-3	18%	0%
CCC(CC)(CC(=O)Nc1cccc(/C=C/c2nc(C3CCC3)cs2)c1)C(=O)O	-3%	·	12%	·
Clc1ccc(N2N=C(c3cccs3)CC2c2ccco2)cc1 (centres undefined)	?	5	4.6µM*	3%
O=C1CC(Nc2ccc(N3CCOCC3)cc2)C(=O)N1c1ccccc1 (centres undefined)	?	-6	8.2µM*	23%
N=c1c2c(-c3ccccc3)c(-c3ccccc3)oc2ncn1CCN1CCOCC1	-2%	-12	13%	0%
O=C(Nc1nc2c(F)cc(F)cc2s1)c1ccco1	-4%	?	?	?
Cc1cccc(Cn2c(SCc3ccc(C(=O)N4CCCCCC4)cc3)nc3ccncc32)c1	·	10	·	·
SMILES	SW480 rerep	Giardia killer	MCF10A rerep	uPA generation
CCCc1cc(=O)oc2cc(OCc3cc(OC)c(OC)c(OC)c3)c(Cl)cc12	-6%	-3	?	0%
C=CCCCCCCCCC(=O)O	-9%	·	-2%	·
CCCOc1ccc(/C=C/C(=O)Nc2ccc([N+](=O)[O-])cc2)cc1	3%	-15	15µM*	4%
C=CCN(c1ccccc1)S(=O)(=O)c1cccc(C(=O)N2CC(C)CC(C)C2)c1 (centres undefined)	?	-9	10µM*	3%
O=C(Cc1ccccc1)NNc1c2ccccc2nc2ccccc12	-20%	4	-8%	4%
O=C(O)C1C2CCC(C2)C1C(=O)NCCC1=CCCCC1 (centres undefined)	0.52µM*	5	-4%	-4%
Cc1onc(-c2ccccc2Cl)c1C(=O)Nc1cccc2cccnc12	13%	0	8.2µM*	8%

Compound activity (PubChem BioAssay)
